GLS inhibitor: inhibitors of human glutaminase (GLS). O94925. GLS enzymatic activity, qHTS titration. Potency, µM (series often up to 45.5 µM), inactives show at the highest dose activity change, negative = inhibition, usual class: inhibitors. 410,000 tested, 0.21% active; also: potency is read from the fitted curve at half-maximal effect
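Compounds were pin-transferred onto hKGA, after which L-glutamine (1 mM solution) and a detection mix of glutamate oxidase, HRP and Amplex Red were added. Initial and 30 min RT fluorescence reads were collected.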
USP1-UAF1 inh: inhibitors of human USP1/UAF1 deubiquitinase; O94782; recombinant USP1/UAF1, Ub-Rhodamine cleavage fluorescence; Potency, µM (series often up to 57.1 µM), for inactives: at the highest dose activity change, negative = inhibition, actives largely listed as inhibitors; 390,000 tested, 0.23% active; also: potency is read from the fitted curve at half-maximal effect; nearly all actives have a fitted effect of over 60% in size
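USP1/UAF1 complex at 1 nM was preincubated with compound for 15 min at room temperature, then Ub-Rho substrate (150nM final) was added. Fluorescence (480/540 nm) was read kinetically, 6 reads every 60 seconds.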
PGK inhibitor: inhibitors of T. brucei phosphoglycerate kinase; PGK/GAPDH coupled, Kinase-Glo luminescence, 60 min; P07378; Potency, µM (titrated, usually from 57.5 µM), inactives show top-dose activity change, negative = inhibition, most hits filed as inhibitors; AID 602233; 380,000 tested, 0.043% active; also: potency is read from the fitted curve at half-maximal effect; nearly all actives have a fitted effect of over 60% in size
Target sequence (P07378 whole entry, looked up): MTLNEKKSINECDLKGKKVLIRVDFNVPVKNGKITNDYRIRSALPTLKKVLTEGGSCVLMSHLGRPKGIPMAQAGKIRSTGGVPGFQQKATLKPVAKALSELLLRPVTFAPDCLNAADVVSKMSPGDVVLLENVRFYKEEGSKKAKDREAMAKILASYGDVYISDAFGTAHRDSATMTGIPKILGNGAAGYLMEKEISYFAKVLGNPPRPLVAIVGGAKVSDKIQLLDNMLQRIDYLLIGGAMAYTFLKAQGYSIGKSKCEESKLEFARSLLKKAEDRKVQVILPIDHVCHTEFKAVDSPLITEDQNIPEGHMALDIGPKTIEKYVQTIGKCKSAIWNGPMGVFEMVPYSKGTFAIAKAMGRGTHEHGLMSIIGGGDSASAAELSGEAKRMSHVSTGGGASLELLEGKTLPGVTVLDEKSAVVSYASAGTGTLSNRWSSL
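Luminescent ATP detection (Kinase-Glo Plus) follows a 60-minute room-temperature incubation, with wells lacking PGK as controls. Buffer: 100 mM TEA (pH 7.6), 5 mM MgCl2, 0.01% Tween-20. Coupling enzyme GAPDH (100 nM final) supplies unstable 1,3-BPG in-well.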
PI4K2A block: blocks human PI4K2A kinase activity; Q9BTU6; purified PI4K2A, ADP-Glo luminescence, 1 h; active compounds read low; activity change, negative = inhibition, % at 76.9 µM; 420,000 tested, 0.13% active; AID 1346378; in the data active = activity change below about -50%; inconclusive = mostly about -30% to -49%;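 also: -100% = wells without enzyme as full effect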
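ADP-Glo luminescence measured ADP generated by PI4K2A enzyme (4 ug/mL before mixing) with 1.2 mM PI substrate (pre-mix) and 300 microM ATP (pre-mix). Tris pH7.5 buffer with MgCl2, Triton X-100; 1 h reaction at ambient temperature.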
Numbers without * were called inactive; i = inactive; ? = inconclusive; nt = not tested or not shown; ! = not confirmed by another sample. Hits are enriched below; roughly 0.53% of the tested compounds scored in any of these assays. Unless noted, calls follow the shape of the dose curve; as a rule, active = well fitted curve in the direction sought with a large enough effect; inconclusive = small, poorly fitted or top-dose-only effect, or another doubt; inactive = no such curve, though single readings can be large; an effect the other way counts as inactive or inconclusive. Unless noted, % is scaled to controls: 0 for no effect and ±100 for the full control effect.

SMILES	GLS inhibitor	USP1-UAF1 inh	PGK inhibitor	PI4K2A block
COC(=O)C12C=C3CC(c4ccc(C)s4)=C3C(=O)N1Cc1[nH]c3ccccc3c1C2 (stereo unspecified)	nt	nt	nt	-1
CCN(CC)c1ccc2cc(C(C)=O)c(=O)oc2c1	-5%	?	-6%	-4
Cn1cccc1/C=C1\CCc2ccccc2C1=O	1%	-2%	?	-56*
O=C(O)c1ccc(N=Nc2c(O)[nH]c3ccccc23)cc1	16%	-24%	-24%	-62*
CCOc1ccc(OCc2cccc(C(=O)O)c2)cc1	-11%	-17%	-25%	-58*
CC(C)C[C@H](NC(=O)[C@@H]1Cc2c([nH]c3ccccc23)C2c3ccccc3C(=O)N21)C(=O)N1CCC[C@@H]1C(=O)O (stereo partly specified)	13µM*	6%	9%	-3
CCNc1ccc(Br)cc(C(=O)/C=C/c2c(Cl)cccc2Cl)c1=O	8%	?	-12%	-5
O=C(O)c1cc(Nc2cc(Cl)c3nonc3c2[N+](=O)[O-])ccc1O	-7%	?	nt	-59*
Cc1ccc(Nc2nccc(N(C)c3ccc4c(C)n(C)nc4c3)n2)cc1S(N)(=O)=O	4%	nt	nt	-14
CC(C(=O)O)c1ccc2c(c1)CC(=O)c1ccccc1S2 (stereo unspecified)	-3%	nt	nt	-2
CC(c1ccccc1)c1nnc(NC(=O)Nc2ccccc2F)s1 (stereo unspecified)	2%	-16%	-1%	-50*
S=c1[nH]c(-c2ccccc2)cn1/N=C/c1ccncc1	10µM*	-4%	-7%	-2
COc1ccc(OC)c(C(c2c(C)[nH][nH]c2=O)c2c(C)[nH][nH]c2=O)c1	29%	-15%	10%	?
CC(C)C[C@@H](CNCC(=O)[C@H](Cc1c[nH]c2ccccc12)NC(=O)c1[nH]cnc1C(=O)N[C@@H](C)CN)NC(=O)c1nc[nH]c1C(=O)N[C@@H](CC(=O)O)C(=O)O	10µM*	-24%	6%	-2
CN(C)c1ccc(-c2[nH][nH]c(=O)c2NC(=O)c2ccc3ccccc3n2)cc1	40%	nt	nt	-65*
O=C(O)c1ccc2c(c1)C(=O)/C(=C\c1ccco1)C2=O	11µM*	?	?	-28
Cc1ccc(C)n1/N=C1/NC(=O)CS1	10µM*	-27%	?	-25
CC(C)CC(=NNC(=O)c1ccncc1)c1cc(Cl)ccc1O	6%	28µM*	9%	4
N=C1/C(=C/c2cccn2Cc2ccc(F)cc2)C(=O)N=C2SC=CN12	-2%	-20%	i	-8
COc1cccc(CNc2ccc3[nH]c(=O)[nH]c3c2)c1OCc1ccccc1	16µM*	-21%	i	-3
O=S(=O)(Nc1ccc(O)cc1)c1cccc2cccnc12	-17%	-22%	-6%	3
O=C(CSc1nc(=O)[nH]c2c1CCCC2)NCc1ccc(Cl)cc1	-1%	2%	0%	-3
c1ccc(-c2nnc(-c3ccco3)o2)cc1	-13%	-12%	-8%	-3
CC1CCN(Cc2c(O)ccc3c2O/C(=C\c2ccco2)C3=O)CC1	37%	32µM*	-3%	0
CCOC(=O)N1CCN(C2=C(NS(=O)(=O)c3ccc(C)cc3)C(=O)c3ccccc3C2=O)CC1	4%	22µM*	-8%	?
SMILES	GLS inhibitor	USP1-UAF1 inh	PGK inhibitor	PI4K2A block
Cc1nc(-[n+]2nc(-c3ccncc3)nn2-c2ccccc2)sc1C	-6%	nt	nt	-73*
Cn1c(N2CCN(c3ccccn3)CC2)nc2c1c(=O)n(Cc1ccc(Cl)cc1)c(=O)n2C	?	-17%	-3%	-3
O=C(Nc1cccc(C(F)(F)F)c1)c1ccc2nc(-c3ccco3)c(-c3ccco3)nc2c1	?	28µM*	?	-53*
Cc1cc(C(=O)c2ccccc2)cc(C)c1O	5%	-17%	2%	25
COc1cc2c(cc1O)CCN[C@@]21CS[C@H]2c3c(OC(C)=O)c(C)c4c(c3C(COC1=O)N1C2C2c3c(cc(C)c(OC)c3O)CC([C@@H]1O)N2C)OCO4 (stereo partly specified)	22µM*	nt	nt	nt
CCCCCCC/C=C\CCCCCCCCC(=O)O	nt	nt	nt	-2
O=C(Nc1cccc(C(F)(F)F)c1)c1ccc2snnc2c1	-3%	-28%	9%	-8
CCCSS/C(CCO)=C(/C)N(C=O)Cc1cnc(C)nc1N	-5%	nt	nt	nt
CCCN1C(=O)S/C(=C/c2ccc(N3CCOCC3)o2)C1=O	-13%	28µM*	2%	-4
O=c1[nH]c(/C=C\c2ccc(O)c(O)c2)nc(O)c1[N+](=O)[O-]	7.9µM*	-10%	-17%	-11
CCOc1ccccc1CNc1ccc(O)cc1	-21%	16µM*	-5%	-27
COC(=O)[C@@]12CCCCC3=C1N(CCC3)C(=O)[C@H]2CC(=O)N1CCN(C(=O)C2CC2)CC1	nt	nt	nt	-2
COc1ccc(OC)c(N=c2ssnc2Cl)c1	39%	-8%	1%	-6
CCOC(=O)[C@@]12CN(C(=O)OC(C)(C)C)CC=C1N(Cc1ccc(OC)cc1)C(=O)[C@H]2CC(=O)N1CCC(c2ccccc2)CC1	nt	nt	nt	0
O=C(C1CC1)N1CCN(c2ccc(O)cc2)CC1	10µM*	-14%	1%	2
COc1ccc2c(N)c(C(=O)NN)[nH]c2c1	13µM*	-1%	0%	-3
CCOc1cccc(/C=N/NC(=O)CC2C(=O)NN=C2C)c1O (stereo unspecified)	5.6µM*	-9%	1%	4
CCN1CC=C2C(C#N)=C(N)C(C#N)(C#N)C(CCc3ccccc3)C2C1 (stereo unspecified)	-30%	22µM*	-1%	2
Cc1ccc(NC(=O)Nc2ccc3c(c2)[C@]2(CC(=O)N(CC(C)C)C2c2ccccc2)C(=O)N3C)cc1Cl (stereo partly specified)	nt	nt	nt	-6
COC(=O)C1=C(C)NC(C)=C(C(=O)O[C@H]2CCN(Cc3ccccc3)C2)C1c1cccc([N+](=O)[O-])c1 (stereo partly specified)	15%	nt	nt	nt
CC(=O)Nc1ccc(NC2=CC(=O)c3ccccc3C2=O)cc1	-10%	-9%	-10%	-12
O=C(CN1CCN(c2ccccc2O)CC1)NC(=O)NC1CCCC1	2.8µM*	-19%	-1%	-2
Cc1ccc(S(=O)(=O)c2c(C)cc(C)nc2Cl)cc1	11µM*	-7%	9%	0
COc1ccc2[nH]c(=O)cc(C(=O)O)c2c1	14µM*	-11%	-15%	-3
c1c2c(cc3sc(N4CCOCC4)nc13)OCCO2	2%	-20%	?	-51*
SMILES	GLS inhibitor	USP1-UAF1 inh	PGK inhibitor	PI4K2A block
COC(=O)c1ccc2c(=O)n(CCCCCC(=O)NCCc3ccccc3)c(=O)[nH]c2c1	11µM*	-18%	-2%	-8
CCN(CC)c1ccc(/C=C(/C#N)c2nc3ccc(C)cc3[nH]2)c(OC(C)C)c1	11%	25µM*	-8%	-2
O=C(Cn1cnnn1)N[C@@H]1C(=O)N2C(C(=O)O)=C(CSc3nncs3)CS[C@H]12	-5%	nt	nt	nt
CCN(CC)c1ccc(/C=C(/C#N)C(=O)NCc2ccccc2)o1	1%	32µM*	-2%	3
COc1ccc(S[C@]2(C(=O)N3CCCC3)CC(=O)N(P(=O)(OC)OC)[C@@H]2c2ccc(OC)cc2)cc1	nt	nt	nt	-6
CCSc1nnc(-c2ccncc2)o1	5%	-1%	-4%	-3
C[C@H]1[C@@H](OC(=O)CCC(=O)O)OC2OC3(C)CC[C@H]4[C@H](C)CC[C@@H]1[C@@]24OO3 (stereo partly specified)	-2%	nt	nt	nt

Screening data as filed in PubChem.
